The entries come from a sample that favours hits as a whole.
Shiga toxin inh: A qHTS for Small Molecule Inhibitors of Shiga Toxin. Vero cells, Shiga toxin protein synthesis inhibition reporter. inhibition, % at 38.7 µM. 9.2% of 290,000 active; in the data active = inhibition mostly above about 28%, no sharp cut-off; inactive = mostly below about 43%; note: 0% is about no effect
LmPK inhibitor: qHTS Assay for Inhibitors of Leishmania Mexicana Pyruvate Kinase (LmPK) | purified LmPK, Kinase-Glo ATP luminescence, 1 h | Potency, µM (series often up to 57.5 µM), for the others: at the top dose activity change, negative = inhibition, actives largely listed as inhibitors | 0.37% of 290,000 active; note: potency is the fitted concentration of half-maximal effect; % is set by controls: 0 for no effect and ±100 for the full control effect
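Screened at intermediate enzyme activity to detect both inhibitors and activators: LmPK at 0.1 nM, with a 0.5 nM enzyme column as activation reference. PEP 0.5 mM, ADP 0.1 mM; ATP detected by luminescence after 1 h.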
Cycloheximide cs: Cycloheximide Counterscreen for Small Molecule Inhibitors of Shiga Toxin; max response, %; 12% of 300,000 active; cell reporter, cycloheximide protein synthesis inhibition counterscreen; AID 2314, 2010; in the data active = max response mostly above about 13%, no sharp cut-off; inactive = mostly below about 14%; note: read at 38.3 µM for the half of the compounds with a filed dose; 0% is about no effect
RE007 growth inh: qHTS Assay for Inhibitors of the HIV-1 protein Vpr; AID 651644, 2012; S. pombe RE007 Vpr strain, BacTiter-Glo ATP luminescence, 24 h; 0.21% of 360,000 active; Potency, µM (series often up to 92.2 µM), inactives show at the highest dose activity change, negative = less growth, actives largely listed as inhibitors; active = well fitted falling curve with a large enough effect; inconclusive = small, poorly fitted or top-dose-only effect; inactive = no such curve, though single readings can be large or run the other way; note: potency is the fitted concentration of half-maximal effect; % is set by controls: 0 for no effect and ±100 for the full control effect; nearly all actives have a fitted effect of over 50% in size
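Fission yeast RE007 carrying one integrated HIV-1 vpr copy, seeded at OD 0.01 in PMG+AL medium with 23 nL pinned compound. Grown 24 h at 30 degrees; viability read by BacTiter-Glo luminescence after 5 min.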
Tb PYK inh: qHTS of Trypanosoma Brucei Inhibitors. pyruvate kinase (Trypanosoma brucei), Q57TT1. TbPYK enzyme, Kinase-Glo Plus ATP luminescence, 45 min. Potency, µM (highest dose often 76.8 µM), for the others: at the top dose activity, negative = inhibition, usual class: inhibitors. 0.12% of 410,000 active; note: potency is the fitted concentration of half-maximal effect; % is set by controls: 0 for no effect and ±100 for the full control effect; nearly all actives have a fitted effect of over 50% in size
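In this concentration-response screen, enzyme-free wells defined baseline while DMSO plates tracked drift. Each reaction combined TbPYK, substrate, compound and 130 uM ADP for 45 min at room temperature. Kinase-Glo Plus luminescence gave the signal.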
Giardia FBPA inh: qHTS Assay for Inhibitors of Fructose-1,6-bisphosphate Aldolase from Giardia Lamblia. A8B2U2. purified Giardia FBPA. Potency, µM (highest dose often 59.6 µM), for inactives: top-dose activity, negative = inhibition, most hits filed as inhibitors. 0.71% of 290,000 active. AID 2451, 2010; note: potency is the fitted concentration of half-maximal effect; % is set by controls: 0 for no effect and ±100 for the full control effect; nearly all actives have a fitted effect of over 55% in size
Target sequence (A8B2U2 whole entry, looked up): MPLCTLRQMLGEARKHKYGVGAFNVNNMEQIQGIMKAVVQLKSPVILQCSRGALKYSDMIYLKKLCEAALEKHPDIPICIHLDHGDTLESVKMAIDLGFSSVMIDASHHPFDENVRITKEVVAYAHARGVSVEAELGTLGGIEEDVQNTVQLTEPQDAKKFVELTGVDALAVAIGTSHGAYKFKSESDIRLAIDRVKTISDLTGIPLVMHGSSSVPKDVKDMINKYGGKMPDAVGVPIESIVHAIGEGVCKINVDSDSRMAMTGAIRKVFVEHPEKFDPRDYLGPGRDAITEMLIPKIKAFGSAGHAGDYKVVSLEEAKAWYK
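Giardia FBPA (40 nM reagent) was preincubated 10 min at RT with compound (up to 57.5 uM final), then substrate plus GAPDH/TPI/NAD/arsenate coupling system with diaphorase/resazurin was added; resorufin fluorescence (525/598 nm) was read after 20 min.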
An asterisk follows results filed as active; ? = inconclusive; . = not tested or not shown; + = active, no number; [ ] = dose if it differs, or a comment. Unless noted, calls come from the whole dose curve; as a rule, active = well fitted curve in the direction sought with a large enough effect; inconclusive = small, poorly fitted or top-dose-only effect, or another doubt; inactive = no such curve, though single readings can be large; an effect the other way counts as inactive or inconclusive.

SMILES	Shiga toxin inh	LmPK inhibitor	Cycloheximide cs	RE007 growth inh	Tb PYK inh	Giardia FBPA inh
CCC(=O)N(C)CCc1cc2c(c(OC)c1/C=N/NC(=O)[C@H]1C[C@@H]1c1ccccc1)OCO2	-9.4	7.7%	-1.7	-0.5%	1.8%	-2.0%
COc1ccc(-c2cc(=NCC(=O)O)c3ccccc3o2)cc1	61.5*	0.8%	27.5*	-27.4%	3.9%	-4.6%
CCC(=O)N1CCN(c2ccc(NC(=O)c3ccc([N+](=O)[O-])o3)cc2Cl)CC1	-34.6	-5.0%	-22.6	-11.3%	4.1%	-28.0%
S=c1[nH]nc(-c2cccc3ccccc23)n1-c1cccnc1	-3.4	12.6µM*	1.0	-13.9%	?	-1.8%
COc1cccc(-c2cncnc2NCc2cccc(C)c2)c1	.	.	.	.	.	-0.2%
CSc1nnc(NC(=O)c2ccc3c(c2)OCO3)s1	68.8*	-8.7%	48.4*	-9.6%	-13.4%	-11.4%
O=C1N=C(N2CCCCC2)S/C1=C\c1ccc(Cl)cc1	.	0.2%	1.6	2.7%	2.8%	5.3%
COc1ccc(NC(=O)CSc2oc(-c3ccco3)nc2S(=O)(=O)c2ccc(Br)cc2)c(OC)c1	.	.	.	.	2.1%	.
CN(C)S(=O)(=O)c1ccc(C(=O)Nc2nc(-c3cc4ccccc4o3)cs2)cc1	3.3	-0.6%	1.1	9.5%	3.1%	-0.4%
Cc1c(C(=O)Cc2ccccc2)n(C)c2ccccc12	26.6	-1.9%	25.1*	-16.0%	-3.7%	-3.2%
COc1cc2c(cc1NC(=O)Nc1ccccc1)oc1ccccc12	19.8	6.5%	1.4	59.9%	-5.6%	-6.5%
CSc1nnc(NC(=O)c2ccc(S(=O)(=O)N(C)C)cc2)s1	28.4*	?	25.3*	1.2%	-24.7%	7.3%
O=C(c1ccc2nc(N3CCCCC3)sc2c1)N1CCN(c2ccccn2)CC1	10.5	-3.8%	22.6*	-11.7%	-4.8%	-1.1%
COc1cccc(N2CCN(C(=O)Cn3ncc4c3-c3ccccc3OC4)CC2)c1	.	.	.	.	2.3%	.
O=C(N/N=C/c1cc(Br)cc(Br)c1O)c1cccc(N2CCCC2=O)c1	-5.1	-1.7%	-2.0	8.8%	-3.2%	8.1%
O=C1CC(N(O)C2CC(=O)N(Cc3ccccc3)C2=O)C(=O)N1Cc1ccccc1 (stereo unspecified)	-3.8	4.5%	-2.9	44.7µM*	-20.9%	-4.3%
CCCCNC(=O)Nc1ccc(C(O)(C(=O)OC)C(F)(F)F)cc1 (stereo unspecified)	4.8	0.6%	0.7	2.0%	-1.7%	-5.9%
O=C(O)COc1ccc(/C=C/C(=O)c2ccc3ccccc3c2)cc1	19.6	5.6%	14.1	23.7%	0.8%	-1.0%
CCOC(=O)N1CCN(C(=O)c2ccc3nc(N4CCCCC4)sc3c2)CC1	18.2	-2.6%	14.4*	18.3%	2.8%	1.1%
Cc1ccc(NC(=O)c2cc(C)n(-c3ccccc3)c2C)cc1	25.1	?	26.4*	22.6%	3.6%	?
COc1ccc(OC)c(-c2cc(C3CCN(C(=O)OC(C)(C)C)CC3)[nH]n2)c1	44.0	7.2%	15.5*	8.0%	2.6%	-6.2%
Cc1ccc(-n2c(C)cc(C(=O)COC(=O)c3ccc[nH]c3=O)c2C)cc1C	67.0*	1.5%	26.9*	-23.4%	-2.2%	10.8%
Cc1ccc(Cn2c(C)c(CNCC(C)c3ccccc3)c(C(=O)O)c2C)cc1 (stereo unspecified)	.	.	.	.	0.7%	.
Cc1ccc(C(=O)NN=C2CCCCCC2)s1	58.8*	-1.6%	46.8*	-11.2%	0.1%	-14.0%
Cn1c(=O)c2c(nc(SCC(=O)Nc3ccc(OC(F)(F)F)cc3)n2Cc2cccc(C(F)(F)F)c2)n(C)c1=O	.	.	.	.	6.6%	.
SMILES	Shiga toxin inh	LmPK inhibitor	Cycloheximide cs	RE007 growth inh	Tb PYK inh	Giardia FBPA inh
CCOc1ccccc1NC(=O)c1c(C)cc(C)nc1SCC(=O)c1cccc(OC)c1	.	.	.	.	-7.2%	.
Cc1ccc(Cl)cc1NC(=O)NCc1cccn1Cc1ccc(F)cc1	.	.	.	.	3.5%	.
O=C(N/N=C/c1ccc(OC2CSC2)cc1)c1ccccc1	127.2*	-11.2%	50.2*	-2.9%	-4.4%	0.8%
O=C(c1cnc(N2CCCCC2)c2ccccc12)N1CCN(c2ccc(Cl)cc2)CC1	.	.	.	.	-4.6%	.
Cc1ccc(NC(=O)/C(C#N)=C\c2ccc(-c3ccc(Cl)cc3)o2)c(C)c1	.	.	.	.	-4.9%	.
O=c1[nH]c(SCc2ccc(Cl)cc2)nc2ccsc12	61.8*	7.1%	44.3*	13.0%	9.8%	-11.7%
Cc1ccc(Oc2c(C(F)(F)F)oc3c(CN4CCC(C)CC4)c(O)ccc3c2=O)cc1	.	.	.	.	0.6%	.
COc1cc(CNc2ccc3c(c2)ncn3C(C)C)cc(OC)c1OC	.	.	.	.	2.7%	.
CCc1ccccc1NC(=O)CSc1nncn2c1cc1oc(C)cc12	.	.	.	.	-3.3%	.
O=C(NCCCCN1CCOCC1)c1cc2ccccc2o1	-21.0	.	4.5	.	.	-9.4%
C/C(=N\Nc1ccc(Cl)c(C(=O)O)c1)c1ccc2c(c1)OCO2	+	0.1%	88.4*	-13.7%	-5.7%	-21.1%
Cc1cc(C(=O)CSc2nc3ccccc3[nH]2)c(C)n1Cc1ccco1	78.1*	-0.9%	84.0*	2.5%	-1.3%	-7.0%
COc1cccc(/C=N/NC(=O)c2ccc3nc[nH]c3c2)c1O	30.9	-6.1%	0.3	6.5%	-2.9%	18.4%
CC[C@@H]1Cn2c(c3nc(-c4cc(Cl)cc(Cl)c4Cl)nc-3n(C)c2=O)N1	-6.6	.	-5.1	.	.	-3.5%
CN(C(=O)c1ccccc1OCc1ccc(Cl)cc1)c1ccccc1	-19.4	-3.0%	0.7	4.7%	9.3%	.
O=C(N/N=C/c1ccco1)c1cnccn1	8.7	-0.7%	-0.6	-8.1%	-6.9%	0.7%
S=c1[nH]nc(-c2ccc(Br)cc2)n1Cc1ccco1	0.1	22.4µM*	-2.7	14.2%	5.62µM*	6.9%
O=C(COC(=O)c1ccccn1)c1ccc([N+](=O)[O-])cc1	40.7*	-1.1%	10.3	4.0%	-3.1%	8.1%
O=C(NCC1CCCO1)c1cc2c(s1)CS(=O)(=O)C2 (stereo unspecified)	8.1	-2.4%	7.3	-14.6%	-8.4%	-4.3%
Cc1ccc(S(=O)(=O)Nc2ccc(-n3cnnn3)cc2)c(C)c1	.	.	.	-6.1%	0.0%	.
O=C(/C=C/c1ccccc1)c1ccc(NC2=NCCCS2)cc1	30.0*	-11.7%	25.8*	.	-10.6%	5.2%
COc1cccc([C@H]2Oc3ccc(OC)cc3/C(=N\OC[C@@H](O)[C@@H]3O[C@@H]4OC(C)(C)O[C@@H]4[C@H]3O)[C@@H]2O)c1	.	.	.	.	.	-1.0%[12.9 µM]
